Compound activity as filed in PubChem.
The list is not random: actives were taken first. Their share in the collection is about 3.5%.
MITF primary = blocks human microphthalmia-associated transcription factor; AlphaScreen MITF homodimerization, bead proximity signal; inhibition, % at 2.6 µM; 0.91% of 650,000 active; in the data active means inhibition above about 50%;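 further: 0% = vehicle wells with protein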
TEAD-YAP inh = TEAD-YAP interaction inhibition. HEK-TIYL cells, TEAD-Gal4/YAP UAS-luciferase luminescence. inhibition, % at 9.12 µM. 1.4% of 640,000 active; in the data active means inhibition above about 32%;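 further: 0% = median of test compound wells and 100% = reference inhibitor wells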
FBW7 act = activators of human E3 ligase FBW7 | Q969H0 | AlphaScreen FBW7–phospho-cyclin E peptide binding, activator screen | normalized activity (activation), % at 26.1 µM | 0.13% of 650,000 active | AID 1259310; in the data active means normalized activity above about 1.9%;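 further: purified mutant Fbw7 with reduced substrate affinity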
GPR151 activ = activators of human GPR151; PathHunter beta-arrestin GPR151 cells, luminescence; AID 1508602; 1% of 650,000 active; activation, % at 11.2 µM; in the data active means activation above about 4.9%;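 further: 0% = median of compound wells and 100% = cells with positive control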
Target sequence (Q8TDV0 whole entry, looked up): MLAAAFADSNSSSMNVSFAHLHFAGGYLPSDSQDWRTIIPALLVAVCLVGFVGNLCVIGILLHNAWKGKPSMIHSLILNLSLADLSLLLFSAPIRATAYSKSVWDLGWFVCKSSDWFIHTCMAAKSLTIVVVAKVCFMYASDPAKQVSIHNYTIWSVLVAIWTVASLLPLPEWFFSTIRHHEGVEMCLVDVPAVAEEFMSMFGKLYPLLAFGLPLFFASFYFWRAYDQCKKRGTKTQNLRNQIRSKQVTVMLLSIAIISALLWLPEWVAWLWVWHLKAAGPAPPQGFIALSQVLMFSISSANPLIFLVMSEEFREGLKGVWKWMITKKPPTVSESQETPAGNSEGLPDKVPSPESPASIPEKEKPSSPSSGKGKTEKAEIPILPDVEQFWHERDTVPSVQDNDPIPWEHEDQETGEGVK
MITF inh conf = confirmation of human MITF inhibitors; shares compounds with MITF primary; AlphaScreen MITF homodimerization, biotin/His-MITF beads; inhibition, % at 2.6 µM; 16% of 4,700 active; AID 1259372;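 active means inhibition above a cutoff derived from the DMSO control wells, cut at about 28% in these data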;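 further: 0% = MITF dimer wells with DMSO only; inhibitors lower the bead chemiluminescence by keeping MITF from dimerizing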
AS interf DR = optically interferes with AlphaScreen signal in dose response. AID 1259373. AlphaScreen optical interference counterscreen, cell-free. shares compounds with MITF primary. IC50, µM. 6% of 480 active; call rule not given here
AlphaScreen intf2 = AlphaScreen optical interference, counter-screen; AID 1259376; 7.6% of 4,700 active; shares compounds with MITF primary; inhibition, % at 2.6 µM; LysRS AlphaScreen counterscreen, signal interference, triplicate;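 active means inhibition above a cutoff derived from the DMSO control wells, cut at about 30% in these data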
The depositor's hits bear a star; nt = no result given.

SMILES	MITF primary	TEAD-YAP inh	FBW7 act	GPR151 activ	MITF inh conf	AlphaScreen intf2	others
CS(=O)(=O)N(CC(=O)NC1CC1)c1cc(Cl)ccc1Cl	-2	4	0	0	nt	nt
O=C1C(C=NCc2ccncc2)=C(O)c2ccccc21	3	22	0	-1	nt	nt
Fc1ccccc1N1CCN(C2CCN(Cc3cccnc3)CC2)CC1	82*	5	0	-1	9	7
O=C(O)c1ccc(N2C(=O)/C(=C\c3ccco3)SC2=S)cc1O	38	-8	0	0	nt	nt
COCCNCCOc1c(C)cccc1C(C)(C)C	80*	4	0	1	8	6
COc1cc(CN2CCN(Cc3ccc(OC)cc3OC)CC2)cc(OC)c1	70*	-3	0	-1	5	3
Cc1cc(C(=O)C(=O)O)c(C)n1-c1ccc2cn[nH]c2c1	4	-6	0	1	nt	nt
COc1ccccc1COCC(O)CNC(C)(C)C (stereo not given)	39	10	0	1	nt	nt
Oc1ccc(CNc2ccc(F)cc2)c2cccnc12	66*	11	-1	-2	104*	100*
O=C(CCc1ccccc1)NN1C(=O)CCC1=O	-2	-2	0	0	nt	nt
CCOC(=O)N1CCc2c(sc(NC(=O)C(C)(C)C)c2C(N)=O)C1	-1	1	0	1	nt	nt
COc1cc(CN2CCN(CCO)CC2)cc([N+](=O)[O-])c1O	75*	5	0	-2	-1	2
CCOC(c1ccccc1)c1ccc2c(c1)CN(C(=O)c1cn3ccccc3n1)CCO2 (stereo not given)	19	11	1	1	nt	nt
O=C(c1nc2sccn2c1CNCCc1ccncc1)N1CCCCCCC1	-13	3	0	0	nt	nt
COc1cccc(CN2CCCC(C(=O)N3CCc4ccccc4C3)C2)c1 (stereo not given)	60*	13	0	1	8	14
COc1ccccc1NS(=O)(=O)c1ccc(Br)c(C(=O)Nc2ccccc2)c1	11	5	0	2	nt	nt
Cc1ccccc1NS(=O)(=O)c1ccc2c(c1)CCN2C(=O)C1CC1	2	2	0	2	nt	nt
CCOc1cc(CN2CCN(Cc3ccccc3[N+](=O)[O-])CC2)ccc1OC	71*	-7	0	-1	-5	1
CCOc1ccccc1CN1CCC(N2CCCCCC2)CC1	78*	3	0	0	-11	-4
CNC(=S)NNC(=O)C(=O)NNC(=S)NC	79*	1	-1	0	11	74*
COCCCNCCCOc1ccc(OCc2ccccc2)cc1	54*	-11	0	0	6	16
COc1ccc(CCC(=O)N2CCC(Cn3c(C)nc4ccccc43)CC2)cc1	78*	15	-1	1	16	18
CCc1ccc(CN2CCN(Cc3ccc(OC)c(OCc4ccccc4)c3)CC2)cc1	74*	-1	0	-1	3	1
Cc1cc(OCCCN2CCCCCC2)ccc1[N+](=O)[O-]	46	-1	0	-1	nt	nt
Cc1ccc(-n2cnnn2)cc1N	-2	-16	0	-1	nt	nt
SMILES	MITF primary	TEAD-YAP inh	FBW7 act	GPR151 activ	MITF inh conf	AlphaScreen intf2	others
O=C(c1cccc(F)c1)N1CCN(Cc2cccc3ccccc23)CC1	58*	7	1	-2	-6	-4
COc1cc(CN2CCN(Cc3ccco3)CC2)cc(OC)c1	83*	3	0	1	4	20
Fc1cccc(CN2CCN(Cc3ccc4ccccc4c3)CC2)c1	72*	1	0	0	10	21
CSc1ccccc1N=CC1=C(O)CC(c2ccccc2)CC1=O (stereo not given)	13	5	0	0	nt	nt
c1ccc(N2CCN(c3nc4ccccc4c4nc(-c5cccnc5)nn34)CC2)nc1	13	-3	0	-2	nt	nt
COc1ccc(NCc2ccc(O)c3ncccc23)c(OC)c1	75*	8	-1	-1	46*	89*
CC(O)C(=O)N/N=C/C=C/c1ccc([N+](=O)[O-])o1 (stereo not given)	55*	0	-1	3	71*	2	AS interf DR=>7.2
CCOCCCNS(=O)(=O)c1ccc(NC(=O)C(C)Oc2ccccc2)cc1 (stereo not given)	-6	-3	0	1	nt	nt
O=C(NCc1ccccc1)N1CCN2C(=O)[C@@H]3CSCN3C(=O)[C@H]2C1	75*	2	0	-1	75*	-5	AS interf DR=>6.5
CCOC(=O)c1c(C)[nH]c(C(=O)C(C)Nc2cc(NC(C)=O)ccc2OC)c1C (stereo not given)	1	1	0	-2	nt	nt
O=C(Nc1ccc(C(=O)Nc2ccc(C(=O)Nc3ccc(S(=O)(=O)O)c4cc(S(=O)(=O)O)cc(S(=O)(=O)O)c34)cc2)cc1)Nc1ccc(C(=O)Nc2ccc(C(=O)Nc3ccc(S(=O)(=O)O)c4cc(S(=O)(=O)O)cc(S(=O)(=O)O)c34)cc2)cc1	71*	nt	0	1	67*	7	AS interf DR=>6.5
COCCCNCCCOc1ccc(C)cc1[N+](=O)[O-]	64*	-4	0	0	1	-5
COc1cc(S(=O)(=O)N(Cc2cccs2)C2CCCC2)ccc1-n1cnnn1	-1	-6	0	1	nt	nt
COc1ccc(OC)c(CN2CCC(O)CC2)c1	37	-4	0	-1	nt	nt
Nc1ncc(-c2ccncc2)nc1NCc1ccccc1	-2	7	0	2	nt	nt
Cn1c(CN2CCN(C(=O)CN3C(=O)CCC3=O)CC2)nc2ccccc21	54*	0	0	3	2	12
COc1cc(NC(=O)c2cc(Cl)ccc2[N+](=O)[O-])c(OC)cc1Cl	0	6	0	1	nt	nt
CC1CCC(N2C(=O)C3C(C(=O)Nc4ccc(Oc5ccccc5)cc4)C4C=CC3(O4)C2C(=O)NC2CCCCC2)CC1 (stereo not given)	11	-2	0	1	nt	nt
CN1CCN(CCOc2ccc(Cl)c(Cl)c2)CC1	69*	-19	0	0	-6	2
CN1CCN(CC(=O)c2c(-c3ccccc3)n(C)c3ccccc23)CC1	57*	-11	0	0	-7	4
O=C(CCn1c(=S)[nH]c2cc3c(cc2c1=O)OCO3)NCc1cccc(Cl)c1	5	-1	0	-1	nt	nt
Cc1ccc(C23CC4CC(CC(C4)C2)C3)cc1[N+](=O)[O-]	54*	-4	0	1	4	13
COc1ccccc1COCC(O)CNCCCN1CCOCC1 (stereo not given)	62*	9	0	1	2	-1
COc1cccc(C2CC(c3cccs3)=NN2C(=O)CSc2nnc(CNC(=O)c3ccccc3)n2-c2ccccc2)c1OC (stereo not given)	70*	3	1	0	-11	0
O=C(Nc1ccc(F)cc1)C1CCN(C(=O)c2n[nH]c3ccccc23)CC1	4	-77	0	0	nt	nt
CCOC(=O)c1ccccc1NC(=O)c1sc(NC(=O)C23CC4CC(CC(C4)C2)C3)c(C(=O)OCC)c1C	11	-3	0	-2	nt	nt
O=C(Nc1ccc(-c2noc(-c3ccco3)n2)cc1)c1cccc(Br)c1	-1	8	0	2	nt	nt
Cc1ccc(Cc2nnc(C(=O)NC3CCCCCC3)o2)cc1	-2	4	0	1	nt	nt
